Tau fluor cs: counter-screen for tau fibril formation inhibitors; AID 1463; 280,000 tested, 0.93% active; tau K18 P301L Alexa594 fluorescence, heparin fibrillization; Potency, µM (series often up to 57.7 µM), for the others: at the highest dose activity change, negative = decrease; note: potency is the fitted concentration of half-maximal effect; nearly all actives have a fitted effect of over 55% in size
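Human K18 P301L tau (15 uM unlabeled plus 0.24 uM Alexa 594-labeled, final) in 100 mM sodium acetate pH 7 was mixed with compound and 20 uM heparin and incubated 6 hr at 37 C.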
Coupling enz: counter-screen for Giardia aldolase inhibitors: coupling enzyme system | coupling enzyme system counterscreen, AmpLite Red fluorescence | AID 2472 | activity change, negative = inhibition, % at 58.2 µM, hits read low | 290,000 tested, 0.67% active; in the data active = activity change below about -30%
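Counterscreen lacking aldolase: glyceraldehyde-3-phosphate coupling-enzyme reagent preincubated 10 min at RT with compound (at 57.5 uM final), then substrate/coupling system with AmpLite Red added; fluorescence read at 525/598 nm after 20 min RT.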
Tau fibril FP: inhibitors of human tau fibril formation; P10636; K18 P301L tau heparin fibrillization, Alexa594 FP, 6 h; Potency, µM (doses to about 57.7 µM), for inactives: top-dose activity, negative = inhibition, usual class: inhibitors; 280,000 tested, 0.39% active; note: potency is the fitted concentration of half-maximal effect; nearly all actives have a fitted effect of over 55% in size
Target sequence (P10636 561-689 P618L limits assumed): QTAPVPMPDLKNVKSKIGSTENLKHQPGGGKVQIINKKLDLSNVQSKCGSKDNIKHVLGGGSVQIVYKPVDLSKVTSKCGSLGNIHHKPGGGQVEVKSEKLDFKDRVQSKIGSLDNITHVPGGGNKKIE
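Steps: dispense K18 P301L tau (15 uM plus 0.24 uM Alexa 594 tracer, final) in pH 7 sodium acetate; add compound; add heparin (20 uM final); incubate 6 hr, 37 C; add ThT (30 uM final); after 1 hr ambient, read FP.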
Tau fibril ThT: inhibitors of human tau fibril formation, thioflavin T binding; recombinant tau K18 P301L (four-repeat tau fragment), heparin-induced fibrillization, ThT fluorescence; 270,000 tested, 2.1% active; AID 1460; Potency, µM (highest dose often 57.4 µM), for the others: at the highest dose activity, negative = inhibition, most hits filed as inhibitors; note: potency is the fitted concentration of half-maximal effect; nearly all actives have a fitted effect of over 55% in size
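Tau K18 P301L fragment (15 uM unlabeled plus 0.24 uM Alexa 594-labeled) in 100 mM sodium acetate pH 7 with compound, fibrillization induced by 20 uM heparin for 6 hr at 37 C. Thioflavin T (30 uM) added, fluorescence read after 1 hr (ex 450, em 510 nm).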
Starred values were filed as active, the others as inactive; u = inconclusive; x = not tested or not shown; ! = not active in a repeat; [ ] = another dose, or the depositor's remark. Sampled rows, rich in hits. Any-hit rate of the full collection: about 2.7%. Unless noted, calls come from the whole dose curve; as a rule, active = well fitted curve in the direction sought with a large enough effect; inconclusive = small, poorly fitted or top-dose-only effect, or another doubt; inactive = no such curve, though single readings can be large; an effect the other way counts as inactive or inconclusive. % is set by controls: 0 for no effect and ±100 for the full control effect.

SMILES | Tau fluor cs | Coupling enz | Tau fibril FP | Tau fibril ThT
CC(=C/c1ccco1)/C=N/N1CCN(c2ccccc2)CC1 | -29% | x | 1% | 14µM*
Cc1cc(C)c2nc(NNC(=O)c3cc(=O)c4ccccc4o3)sc2c1 | u | -10 | -10% | 5µM*
O=C(Cn1c(=O)nc(-c2ccccc2)c2cc(Cl)ccc21)N1CCN(c2ccc(F)cc2)CC1 | 1% | x | 3% | -15%
O=C(COc1ccc(Cl)cc1)Nc1ccc(O)c(-c2nc3ccccc3s2)c1 | -16% | x | u | u
Cc1cc(NC(=O)Nc2cccc([N+](=O)[O-])c2)no1 | -15% | 1 | 2% | -4%
COc1cc(SC)ccc1C(=O)NCCOc1c(C)cc(C)cc1C | -20% | -2 | -6% | 16µM*
O=C1c2[nH]nc(-c3ccc(Br)cc3)c2C(c2cccc(O)c2)N1c1ccc(Cl)cc1 (configuration not stated) | u | x | 13µM* | 10%
CCn1c(=O)c2sccc2n2c(CCCC(=O)Nc3ccc(Oc4ccccc4)cc3)nnc12 | u | x | 3% | -10%
Cc1c(CCO)c(=O)n(-c2ccccc2)n1S(=O)(=O)c1c(Cl)cc(Cl)cc1Cl | -13% | -39* | 0% | u
Cc1nc(COC(=O)c2ccc(CO)cc2)cs1 | 2% | 4 | -4% | 2%
COc1ccc(/C=C/c2nc(-c3ccccc3O)n[nH]2)cc1OC | 16µM*[quencher] | -1 | u | 10%
CCOc1ccc(CC(=O)Nc2cccc(-c3nc4cccnc4s3)c2C)cc1 | -14% | x | -10% | -7%
CCCCCCc1ccc(C(=O)CCN(C)C)cc1 | x | 6 | x | x
C/C(=N\NC(=O)c1cc(-c2cccc([N+](=O)[O-])c2)n[nH]1)c1ccccc1O | u | 0 | -5% | 2µM*
Cc1[nH]c2ccccc2c1SCCNC(=O)c1ccc(S(=O)(=O)N2CCCC2)cc1 | 16µM*[quencher] | -2 | 6% | -15%
CCc1cccc2c(C(=O)COC(=O)/C=C/c3ccc(O)c(OC)c3)c[nH]c12 | 16µM*[quencher] | -2 | -9% | u
CC1(C)CC(=O)c2cc(-c3nc(-c4ccc(Br)cc4)cs3)c(=O)n(-c3ccccc3)c2C1 | -12% | x | -17% | 5%
CC(C)(C)c1ccc(CNc2cc(N3CCOCC3)ccc2[N+](=O)[O-])cc1 | 4µM*[quencher] | -4 | 28µM* | 7.1µM*
Cc1ccc(S(=O)(=O)N2CN(Cc3ccco3)c3nc4ccccc4nc32)cc1 | -7% | 2 | -3% | -19%
O=[N+]([O-])c1ccc(Cl)c(/C=N/N2CCN(c3ccccc3)CC2)c1 | u | 6 | 8% | u
CCOC(=O)c1cc2c(=O)n3ccccc3nc2n(CCCOC)c1=NC(=O)c1c(-c2ccccc2Cl)noc1C | u | x | 5% | u
CCN(CC)S(=O)(=O)c1cccc(C(=O)N/N=C/c2cccc(O)c2O)c1 | 14% | -52* | 7% | 12%
O=C(O)c1cccc(CN2C(=O)S/C(=C/c3ccccc3[N+](=O)[O-])C2=O)c1 | -16% | 14 | u | u
O=C(O)COc1ccc(/C=C/c2nc(-c3ccccc3O)n[nH]2)cc1 | x | 2 | x | x
CCC(=O)Nc1ccc2c(c1)C(=O)c1ccccc1C2=O | -19% | 0 | 1% | u
SMILES | Tau fluor cs | Coupling enz | Tau fibril FP | Tau fibril ThT
CC(N)CCCP(=O)(O)O (configuration not stated) | 1% | x | -12% | 10%
NS(=O)(=O)c1ccc(N=Nc2c(O)c(C(=O)O)cc3ccccc23)cc1 | u | -21 | u | 5µM*
O=C1Nc2ccc(Br)cc2C1=C1CCCCC1 | x | 2 | x | x
CCOc1ccc(Nc2ccc(N3C(=O)CCC3=O)cc2[N+](=O)[O-])cc1 | u | 3 | -5% | 5µM*
CN1CCN(C(c2ccc(Cl)cc2Cl)c2sc3nc(-c4ccco4)nn3c2O)CC1 (configuration not stated) | -4% | x | 1% | 0%
Cc1ccccc1N=Cc1cccc(O)c1O | u | -26 | u | 7.9µM*
Cc1ccc(-n2c(SCc3ccccc3C)nc3[nH]ncc3c2=O)cc1C | -28% | x | u | -14%
O=C1S/C(=C\c2ccc(N3CCOCC3)o2)C(=O)N1Cc1ccc(F)cc1 | -4% | -36* | -3% | -16%
CC(=O)c1cccc(NC(=O)c2ccc(-c3ccccc3[N+](=O)[O-])o2)c1 | u | -59* | -5% | u
O=C(NCc1ccccc1Cl)NCc1noc2ccccc12 | -7% | x | -3% | 3%
N#CC1=C(N)SC(N)=C(C#N)C1c1c(Cl)cccc1Cl | -18% | -51* | -9% | u
CCC(C)Nc1nc2c(c(=O)[nH]c(=O)n2C)n1Cc1ccc(F)cc1 (configuration not stated) | -13% | x | 8% | 1%
Cn1cc(C(c2ccccc2)c2ccc(Cl)s2)c2ccccc21 (configuration not stated) | -8% | x | -10% | 6%
CN(Cc1ccccc1)c1nc2c(S(=O)(=O)c3ccccc3)nnn2c2ccsc12 | 0% | x | -16% | 7%
O=C(CSc1nc(-c2ccccc2)c(-c2ccccc2)[nH]1)Nc1ccc2c(c1)OCO2 | u | -1 | 5% | -6%
CCN1CCN(c2oc(-c3ccc(COc4ccc(C)cc4)o3)nc2C#N)CC1 | u | x | 2% | u
Cc1cccc(NC(=O)C2SC(=Nc3c(C)cccc3C)C(C(=O)N3CCOCC3)=C2N)c1 (configuration not stated) | u | -5 | u | 7.1µM*
Nc1nonc1C(=O)NCCNCc1cccc(Cl)c1Cl | 2% | x | 1% | 4%
CCN(CC)c1ccc(/C=C(\C#N)C(=O)c2ccc(Br)cc2)cc1 | u | 0 | -9% | u
CCOC(=O)C1=C(SCC)c2cc3c(n2C1=O)CCCC3 | u | -4 | u | 11µM*
O=C(O)c1ccc(Nc2nc(-c3cc4ccccc4oc3=O)cs2)cc1O | u | 4 | 1% | 7.9µM*
N#Cc1c(NC(=O)c2ccc(Br)o2)n(-c2ccccc2)c2nc3ccccc3nc12 | -26% | -31* | -14% | 25µM*
CCCCC(=Nc1ccc(N)cc1)C1=C(O)C(C(=O)OC)C(C)(C)CC1=O (configuration not stated) | 7.9µM*[quencher] | -40* | 25µM* | 10µM*
Cc1[nH]c2ccccc2c1CCN(Cc1cccs1)C(=S)Nc1ccccc1 | 11µM*[quencher] | -5 | 10% | -10%
O=C(Nc1cccc(NC(=O)c2ccc(Br)o2)n1)c1ccc(Br)o1 | -1% | 2 | 1% | -6%
SMILES | Tau fluor cs | Coupling enz | Tau fibril FP | Tau fibril ThT
CCc1ccccc1-n1c(N)c(C(=O)OC)c2nc3ccccc3nc21 | -12% | x | 4% | -4%
O=Nc1c(-c2c(O)[nH]c3ccccc23)[nH]c2ccccc12 | 16µM*[quencher] | -6 | u | 2.8µM*
Cn1nc(C(=O)N2CCN(c3ccc(F)cc3)CC2)c2c1-c1ccccc1SC2 | 7.1µM*[quencher] | x | -6% | -11%
COc1ccc(/C=C2/NC(=O)CNC2=O)cc1 | x | 2 | x | x
COC(=O)CCCC1=CC2=CC(=O)C(C)(OC(=O)CCc3ccccc3)C(=O)C2=CO1 (configuration not stated) | u | 1 | u | 25µM*!
O=C(Nc1cccs1)Nc1cc(C(F)(F)F)ccc1Cl | 6.3µM*[quencher] | x | -3% | -14%
COc1ccccc1NC(=O)CN(Cc1ccco1)C(=O)c1ccc(-n2nc(C)cc2C)cc1 | -5% | -2 | -10% | -8%

Source: PubChem
